Screening data as filed in PubChem.
FAS-TE inh: FAS thioesterase (human) inhibition; 360,000 tested, 0.67% active; inhibition, % at 15 µM; P49327; recombinant FAS-TE, OMFH fluorogenic substrate, fluorescence endpoint;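 active = compounds whose normalised, plate-corrected inhibition of enzyme fluorescence in the single-dose primary screen is 50% or more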;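 also: 0% = DMSO with enzyme and 100% = substrate without enzyme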
Target sequence (P49327 whole entry, looked up): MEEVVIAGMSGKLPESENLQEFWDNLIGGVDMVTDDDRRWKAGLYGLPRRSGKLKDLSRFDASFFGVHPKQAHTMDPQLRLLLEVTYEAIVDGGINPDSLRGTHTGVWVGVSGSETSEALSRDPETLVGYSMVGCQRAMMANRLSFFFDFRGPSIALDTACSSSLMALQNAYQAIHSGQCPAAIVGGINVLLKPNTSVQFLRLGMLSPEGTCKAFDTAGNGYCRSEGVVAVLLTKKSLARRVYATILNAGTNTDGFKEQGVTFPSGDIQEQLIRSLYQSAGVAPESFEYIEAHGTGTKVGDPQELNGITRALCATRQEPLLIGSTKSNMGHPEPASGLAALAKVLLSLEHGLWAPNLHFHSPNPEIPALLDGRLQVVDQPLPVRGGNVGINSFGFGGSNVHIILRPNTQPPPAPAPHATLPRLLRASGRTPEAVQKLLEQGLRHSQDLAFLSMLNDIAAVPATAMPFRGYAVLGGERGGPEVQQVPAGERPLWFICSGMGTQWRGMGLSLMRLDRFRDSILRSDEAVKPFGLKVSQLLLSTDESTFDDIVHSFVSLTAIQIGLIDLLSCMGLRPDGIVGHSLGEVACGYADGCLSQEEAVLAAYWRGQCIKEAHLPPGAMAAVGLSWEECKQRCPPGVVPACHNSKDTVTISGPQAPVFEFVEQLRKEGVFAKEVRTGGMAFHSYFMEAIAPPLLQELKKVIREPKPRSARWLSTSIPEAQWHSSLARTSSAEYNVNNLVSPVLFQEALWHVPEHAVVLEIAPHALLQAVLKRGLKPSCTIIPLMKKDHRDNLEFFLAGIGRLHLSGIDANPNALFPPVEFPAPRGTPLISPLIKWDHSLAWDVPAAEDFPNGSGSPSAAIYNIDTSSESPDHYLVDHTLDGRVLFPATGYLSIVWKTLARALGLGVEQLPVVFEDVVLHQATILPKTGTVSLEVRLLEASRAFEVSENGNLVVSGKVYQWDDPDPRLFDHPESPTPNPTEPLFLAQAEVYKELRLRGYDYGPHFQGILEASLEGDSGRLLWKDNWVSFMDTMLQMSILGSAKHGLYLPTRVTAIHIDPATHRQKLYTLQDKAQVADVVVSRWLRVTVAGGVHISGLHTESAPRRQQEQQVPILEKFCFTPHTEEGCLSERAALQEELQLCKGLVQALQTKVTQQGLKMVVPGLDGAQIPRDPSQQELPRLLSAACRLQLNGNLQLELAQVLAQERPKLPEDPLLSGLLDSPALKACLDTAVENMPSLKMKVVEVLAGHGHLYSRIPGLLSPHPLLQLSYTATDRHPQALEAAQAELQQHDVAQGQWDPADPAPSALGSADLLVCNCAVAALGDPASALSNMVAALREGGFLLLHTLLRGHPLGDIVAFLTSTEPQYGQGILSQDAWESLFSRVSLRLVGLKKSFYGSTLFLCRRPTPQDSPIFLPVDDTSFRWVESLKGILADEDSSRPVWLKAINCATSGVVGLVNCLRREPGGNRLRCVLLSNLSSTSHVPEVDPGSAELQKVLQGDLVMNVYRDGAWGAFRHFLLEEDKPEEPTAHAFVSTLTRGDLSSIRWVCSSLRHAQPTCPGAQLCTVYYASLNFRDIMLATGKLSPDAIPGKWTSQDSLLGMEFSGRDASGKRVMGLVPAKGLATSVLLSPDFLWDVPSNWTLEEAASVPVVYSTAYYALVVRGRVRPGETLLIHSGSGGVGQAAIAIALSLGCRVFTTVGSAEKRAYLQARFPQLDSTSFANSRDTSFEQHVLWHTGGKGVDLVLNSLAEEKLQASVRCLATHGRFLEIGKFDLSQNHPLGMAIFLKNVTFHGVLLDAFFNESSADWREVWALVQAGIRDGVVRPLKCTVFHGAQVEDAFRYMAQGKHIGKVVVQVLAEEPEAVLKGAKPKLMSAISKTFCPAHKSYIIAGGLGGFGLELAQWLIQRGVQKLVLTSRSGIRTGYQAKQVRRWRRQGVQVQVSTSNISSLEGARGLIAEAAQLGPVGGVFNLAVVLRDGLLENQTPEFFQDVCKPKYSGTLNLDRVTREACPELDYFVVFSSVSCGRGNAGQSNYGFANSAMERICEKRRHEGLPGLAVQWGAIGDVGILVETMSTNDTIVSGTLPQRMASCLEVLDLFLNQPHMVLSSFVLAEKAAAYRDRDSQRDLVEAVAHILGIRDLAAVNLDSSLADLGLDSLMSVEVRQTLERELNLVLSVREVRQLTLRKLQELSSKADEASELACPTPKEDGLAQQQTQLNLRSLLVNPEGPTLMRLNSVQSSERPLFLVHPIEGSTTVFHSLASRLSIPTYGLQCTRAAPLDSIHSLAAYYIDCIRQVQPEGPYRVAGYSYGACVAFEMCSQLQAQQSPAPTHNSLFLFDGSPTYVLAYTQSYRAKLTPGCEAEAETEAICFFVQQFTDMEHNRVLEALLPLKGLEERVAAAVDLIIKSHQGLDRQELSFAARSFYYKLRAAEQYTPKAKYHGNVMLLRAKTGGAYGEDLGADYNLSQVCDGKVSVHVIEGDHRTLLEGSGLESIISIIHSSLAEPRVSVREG
H9c2 protect: modulators protecting cardiomyocytes from myocardial damage | H9c2 cardiomyocytes, H2O2 injury protection, ATPLite, 2 h | protection from H2O2 cell death, % at 20 µM | 360,000 tested, 0.63% active;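 active = compounds giving at least 50% protection of heart cells from peroxide-induced death in the single-dose screen, raw or plate-pattern-corrected value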;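 also: 0% = DMSO wells with peroxide and 100% = DMSO wells without peroxide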
PLCg1 inh: PLC-gamma1 (human) inhibition, primary screen. purified PLC-gamma1, fluorogenic substrate, fluorescence. inhibition, % at 12.2 µM. 370,000 tested, 0.84% active. AID 720700
PLC-beta3 inh: PLC-beta3 (human) inhibition, primary screen; inhibition, % at 12.2 µM; AID 720704; Q01970; Purified PLC-beta3, fluorogenic substrate, fluorescence; 370,000 tested, 0.18% active; in the data active = inhibition above about 11%;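 also: 0% = median of compound wells on plate and 100% = full blocker control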
PLCgamma1 ctr: counter-screen for PLC-beta3 inhibitors: inhibitors of human PLC-gamma1. shares compounds with PLCg1 inh. purified PLC-gamma1, fluorogenic substrate, fluorescence. inhibition, % at 12.3 µM. 3,300 tested, 3.1% active. AID 743258
PLCb3 confirm: human PLC-beta3 inhibition, confirmation | shares compounds with PLCg1 inh | purified PLC-beta3, fluorogenic substrate fluorescence | inhibition, % at 12.3 µM | 3,300 tested, 1% active | AID 743261; in the data active = inhibition above about 11%
An asterisk follows results filed as active; / = no result given. A selection: hits, their analogues and other compounds. The true share with any hit is near 2.2%. Rule as the data show it, unless noted: active = inhibition above about 9.5%; inactive = the rest.

SMILES | FAS-TE inh | H9c2 protect | PLCg1 inh | PLC-beta3 inh | PLCgamma1 ctr | PLCb3 confirm
CC(C)c1nn2c(N)c(/C=C3\C=Nc4ccccc43)c(=O)nc2s1 | -5.8 | 6.9 | -8.7 | -13.5 | / | /
COc1ccc(S(=O)(=O)N(CCc2ccccc2)CC(=O)NC(C)C)cc1 | -0.5 | 5.7 | 10.7* | 1.6 | -4.6 | 1.1
C[C@@H]1CN([C@@H](C)CO)C(=O)CCCn2nncc2CO[C@@H]1CN(C)S(=O)(=O)c1ccccc1C#N | -6.4 | -11.8 | 3.1 | 5.7 | / | /
Cc1noc(C)c1-c1nnc(-c2ccc(C(F)(F)F)cc2)o1 | 5.7 | -4.2 | 10.2* | 1.0 | 4.8 | 2.0
Nc1ccc(Oc2ccc(N)c([N+](=O)[O-])c2)cc1[N+](=O)[O-] | 33.9 | 3.1 | 7.6 | 2.4 | / | /
O=C(CSc1nnc(-c2cccs2)o1)c1ccc(F)cc1 | / | / | -0.7 | 1.2 | / | /
Cc1ccc(S(=O)(=O)N2CCCC(C(=O)Nc3c(C)n(C)n(-c4ccccc4)c3=O)C2)cc1C (stereo unspecified) | / | / | 4.2 | 4.2 | / | /
Cc1[nH]n(S(=O)(=O)Cc2ccccc2)c(=O)c1N=Nc1ccccc1Cl | 5.5 | -16.8 | 11.6* | 1.0 | 1.7 | 5.1
CC(C)C[C@@H]1COc2cccc(N3CCCCC3)c2S(=O)(=O)N1 | / | / | -1.0 | 2.3 | / | /
O=C(c1ccc(F)cc1Cl)N(Cc1ccccn1)CC1CCCO1 (stereo unspecified) | / | / | 6.0 | 4.1 | / | /
CC(C)CC(NC(=O)C(NC(=O)OC(C)(C)C)C(C)C)C(=O)N1CCCC1C(N)=O (stereo unspecified) | -4.7 | -2.5 | -2.5 | 1.3 | / | /
COc1cccc(CNn2c(-c3cccc(C)c3)nc3ccccc3c2=O)c1 | 24.4 | 21.2 | 5.4 | 11.3* | -7.8 | -6.8
CN1C(=O)c2cc(NC(=O)Nc3ccccc3F)ccc2OC[C@H]2O[C@@H](CC(=O)NCc3ccc(-c4ccccc4)cc3)CC[C@@H]21 | / | / | 12.1* | 10.2 | 13.2* | 11.6*
CC1(C(=O)NS(=O)(=O)c2cccc(Cl)c2)CCN1C(=O)CCc1cccs1 (stereo unspecified) | -7.6 | 20.1 | -2.1 | -4.2 | / | /
CCOC(=O)NCc1ccc(S(=O)(=O)Nc2ccc(C)cc2)cc1 | 1.0 | -5.0 | 12.9* | 4.2 | -7.4 | -3.6
O=C(c1cccnc1)N1CCCC(Nc2ccc(F)cc2)C1 (stereo unspecified) | -5.7 | 0.0 | 14.5* | -3.9 | -0.8 | -1.4
Cc1ccc(S(=O)(=O)N(C(=O)c2ccncc2)c2ccc(OC(=O)c3ccncc3)c3ccccc23)c(C)c1 | 46.4 | -31.3 | / | / | / | /
COc1cccc(C(=O)N/N=C/c2ccc(Oc3ccc([N+](=O)[O-])cn3)c(OC)c2)c1 | 18.4 | 0.9 | 0.5 | 1.6 | / | /
CC(NS(=O)(=O)c1ccc2c(c1)C(=O)c1cc(S(=O)(=O)NC(C)C(=O)O)ccc1-2)C(=O)O (stereo unspecified) | -5.6 | -2.9 | 14.9* | -1.5 | -7.7 | -3.8
COCCNC(=O)CCn1nc(-c2ccc(C)cc2)ccc1=O | -4.8 | 1.7 | -4.8 | -8.4 | / | /
C=CCCC1CN(Cc2ccc(OC)cc2)S(=O)(=O)c2c(Oc3ccc(OC)cc3)cccc2O1 (stereo unspecified) | / | / | 3.2 | 0.1 | / | /
C[C@@H]1CN([C@@H](C)CO)C(=O)CCCn2nncc2CO[C@H]1CN(C)Cc1cccc(O)c1 | -8.3 | 0.7 | 4.0 | -0.8 | / | /
Cn1c(=O)oc2ccccc2c1=O | -5.3 | 3.9 | 3.5 | 3.2 | / | /
CC(C)(C)OC(=O)NCc1ccccc1/C=C/S(=O)(=O)NCc1ccccc1 | / | / | 1.5 | 1.6 | / | /
COc1ccccc1C(=O)CSc1n[nH]c(N)n1 | -4.8 | 1.4 | 4.3 | 10.8* | -1.5 | 0.9
SMILES | FAS-TE inh | H9c2 protect | PLCg1 inh | PLC-beta3 inh | PLCgamma1 ctr | PLCb3 confirm
COc1ccc(NS(=O)(=O)c2cccc(C(=O)O)c2)cc1 | -12.2 | 13.3 | 1.9 | 3.7 | / | /
COc1ccc(C(=O)CN2C(=O)C(C)(C)Oc3ccc(C(=O)N4CCCCCC4)cc32)cc1 | 8.0 | -1.5 | 4.2 | 23.1* | -5.9 | -1.9
COC(=O)[C@]12C[C@H](CC(=O)NCc3ccc(C)o3)C(=O)N(Cc3ccccc3)C1=C[C@H](C1CCCC1)O[C@@H]2C | / | / | 6.8 | 12.0* | -7.8 | -3.9
COC(=O)[C@H](C)NC(=O)[C@@H]1CCCN1C(=O)CNP(=O)(OCc1ccccc1)OCc1ccccc1 | / | / | 2.0 | 3.5 | / | /
Cc1cc(=O)oc2cc(OCc3ccc(C(=O)OCC(=O)Nc4ccc(N(C)C)cc4)cc3)ccc12 | -6.4 | -6.0 | -16.4 | -23.4 | / | /
COc1ccc(C(=O)c2[nH]c(N)c(C(=O)NCCc3c[nH]c4ccccc34)c2-c2ccc(OC)c(OC)c2)cc1 | 7.4 | / | -5.9 | -12.4 | / | /
COc1ccc(CNCCC(c2ccc(F)cc2)c2ccc(OC(C)C)cc2)cc1OC (stereo unspecified) | -0.8 | -13.8 | 10.6* | -2.1 | -4.2 | 2.0
COc1ccc(CSc2nnc(C)n2N)cc1[N+](=O)[O-] | -3.4 | 3.1 | 10.4* | -3.5 | -3.5 | -1.8
CC(=O)Nc1ccc(C(=O)N2CCCC(c3cc(C(=O)Nc4ccccc4Cl)no3)C2)cc1 (stereo unspecified) | -7.7 | -5.3 | 0.5 | 3.6 | / | /
COc1ccc(C(=O)NCC(=O)OCCCOC(=O)CNC(=O)c2ccc(OC)c(OC)c2)cc1OC | -5.2 | 6.6 | 12.4* | 5.2 | -6.0 | -19.4
COC(=O)[C@]12C[C@H](CC(=O)NCCC(C)C)C(=O)N(Cc3ccco3)C1=C[C@H](C(C)(C)C)O[C@@H]2C | / | / | -4.5 | 1.1 | / | /
N#CCSc1nc2cc(C(=O)N3CCCC3)ccc2c(=O)n1Cc1ccccc1 | 3.3 | 3.7 | -1.0 | -1.4 | / | /
C/C(=N/NC(=O)c1cccs1)c1cccc(N)c1 | -5.1 | 35.4 | 10.5* | -11.6 | -12.2 | -8.9
CC(C)N(C(=O)[C@H]1C[C@H](CC(=O)NCCN2CCOCC2)C(=O)N2CCc3c([nH]c4ccc(Cl)cc34)[C@]12C)C(C)C | -2.7 | -14.5 | 9.9* | 3.4 | -7.3 | -1.3
CCOC(=O)C(Sc1nn(C)c(=S)s1)C(C)=O (stereo unspecified) | -10.2 | -0.9 | 3.0 | 10.9* | 5.9 | 2.3
O=C(c1ccncc1)N1CCCC(N2CCN(c3ccc(F)cc3)CC2)C1 (stereo unspecified) | -7.8 | -0.4 | 10.7* | -2.3 | 3.5 | 3.6
COc1ccc(Cl)cc1NC(=O)c1nnn(CC(=O)Nc2ccc(C)c(C)c2)c1N | -4.5 | 8.8 | 9.7* | -4.9 | -19.2 | -17.5
N#Cc1ccc(CN2CCN(C(=O)CNC(=O)Cc3ccccc3)CC2)cc1 | -5.0 | -3.2 | 4.3 | 1.2 | / | /
Cc1ccc(C)c(S(=O)(=O)N2CCN(C(=O)CCc3c[nH]c4ccccc34)CC2)c1 | 8.2 | -2.8 | -4.6 | -5.3 | / | /
CCCn1c(SCC(=O)N2CCCc3ccccc32)nnc1-c1ccccn1 | 1.6 | -3.4 | 11.8* | 3.9 | 0.0 | -2.4
C=CCN1C(=O)[C@H](CC(=O)NCc2ccc(C)o2)[C@@]2(C(=O)OCC)CCCC=C12 | / | / | 0.1 | 1.8 | / | /
Cc1cc(C(=O)NNC(=O)COc2c(C)cc(Br)cc2C)n[nH]1 | -3.8 | 3.2 | 4.6 | -3.0 | / | /
COC(=O)C12C=C3CC(c4ccc(C)s4)=C3C(=O)N1Cc1[nH]c3ccccc3c1C2 (stereo unspecified) | / | / | -53.6 | -72.2 | / | /
Cc1nn(-c2cc(C(F)(F)F)ccc2Cl)c2nc(C(F)(F)F)[nH]c(=O)c12 | -5.5 | 0.6 | 4.0 | 11.7* | -2.1 | -6.3
COc1ccc(N2C(=S)N=C(Nc3ccccc3)C23CCCCC3)cc1 | 2.1 | -6.2 | 15.3* | -2.8 | -0.4 | 4.2
